The record followed here is PubChem BioAssay (EPA / NIEHS).

Inconclusive results are not listed. Calls of active or inactive are those of the source. The calls were made as follows, unless noted: active = hit-call score of the fitted dose curve at least 0.9, where 1 is the maximum; inconclusive = response in the unintended direction; inactive = score below 0.9.

One may read the AC50 as the midpoint of the concentration-response curve, whichever way the signal moves.

Test [1] has as its target Hypoxia-inducible factor 1-alpha (Homo sapiens) (UniProt Q16665). The experiment in a line: ATG_HIF1a_CIS: Attagene CIS-FACTORIAL HepG2 Assay for human Hypoxia Inducible Factor 1 (HIF1A) (AID 2282951; active = hit-call score of the fitted dose curve at least 0.9, where 1 is the maximum; inactive = score below 0.9). Conditions: HepG2 Attagene cis-factorial HIF1a reporter transcription; actives raise or lower the signal. The method in brief:
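HepG2, transient cis-reporter library, 24 h dosing. RNA → RT (oligo dT) → PCR → 6-FAM primer extension → HpaI → CE. Bidirectional curve fit vs DMSO.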

Test [2] in a line: ATG_GAL4_TRANS: Attagene TRANS-FACTORIAL HepG2 Assay for GAL4 (Internal Marker) (AID 2282976). Particulars: HepG2 Attagene TRANS GAL4 internal marker reporter. The method in brief: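 Fluorescence from capillary electrophoresis of labelled RT-PCR products quantifies reporter mRNA induction after 24 h dosing of HepG2 cells carrying transfected GAL4-UAS reporter transcription units. Vehicle DMSO serves as baseline.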

The target in test [3] is Glucocorticoid receptor (Homo sapiens) (UniProt P04150). The experiment in a line: ATG_GR_TRANS: Attagene TRANS-FACTORIAL HepG2 Assay for human Glucocorticoid Receptor (GR) (AID 2282978).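 Also: activators score as hits since higher reporter transcript over DMSO is fitted.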 Conditions: HepG2 Attagene TRANS GR reporter, mRNA transcription. The method in brief:
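Multiplexed TRANS reporter system, HepG2; 24 h exposure; RNA → oligo(dT) RT → reporter-specific PCR → 6-FAM primer extension → HpaI cut → CE fluorescence. Gain-of-signal vs DMSO.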

Test [4] concerns the target Oxysterols receptor LXR-alpha (Homo sapiens) (UniProt Q13133). Kind of test: ATG_LXRa_TRANS: Attagene TRANS-FACTORIAL HepG2 Assay for human Liver X Receptor alpha (LXRa) (AID 2282980). Particulars: HepG2 Attagene TRANS reporter, LXRa transactivation. The procedure, abridged:
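Transient HepG2 transfectants, 24 h dosing, RT-PCR/CE mRNA reporter quantitation; gain-of-signal vs DMSO.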

For test [5], the target named is human Peroxisome Proliferator-activated Receptor delta (PPARd), PPARD (gene 5467) (UniProt Q03181). Kind of test: ATG_PPARd_TRANS: Attagene TRANS-FACTORIAL HepG2 Assay for human Peroxisome Proliferator-activated Receptor delta (PPARd) (AID 2283002). The method in brief: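 HepG2 cells transiently transfected with GAL4-UAS multiplexed reporter units driven by exogenous chimeric NR-GAL4 proteins; 24 h compound exposure. Reporter mRNA measured by RT-PCR, 6-FAM primer extension, HpaI digestion and capillary electrophoresis; gain of signal fitted relative to DMSO.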
Chain of human Peroxisome Proliferator-activated Receptor delta (PPARd), PPARD (gene 5467) (Q03181 whole entry, looked up, the tested form may be a part): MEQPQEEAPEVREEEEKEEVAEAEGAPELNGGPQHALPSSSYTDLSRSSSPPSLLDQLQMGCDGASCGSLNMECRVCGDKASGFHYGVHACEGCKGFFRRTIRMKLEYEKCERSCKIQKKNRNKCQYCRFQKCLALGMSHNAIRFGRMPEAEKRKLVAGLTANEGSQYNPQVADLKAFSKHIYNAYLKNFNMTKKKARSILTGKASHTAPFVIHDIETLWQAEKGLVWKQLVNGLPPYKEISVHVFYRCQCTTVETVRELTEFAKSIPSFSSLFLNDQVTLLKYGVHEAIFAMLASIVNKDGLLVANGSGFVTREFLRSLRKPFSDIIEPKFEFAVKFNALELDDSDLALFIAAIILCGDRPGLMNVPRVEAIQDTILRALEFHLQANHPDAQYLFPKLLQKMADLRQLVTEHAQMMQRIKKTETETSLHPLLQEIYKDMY

Test [6] addresses human Thyroid Receptor alpha (THRa1), THRA (gene 7067) (UniProt P10827). Kind of test: ATG_THRa1_TRANS: Attagene TRANS-FACTORIAL HepG2 Assay for human Thyroid Receptor alpha (THRa1) (AID 2283014). The method in brief:
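First, HepG2 cells receive multiple GAL4-UAS reporter units and the chimeric receptor. They are then dosed for 24 h, after which RNA is reverse-transcribed, amplified, labelled, HpaI-cut and sized by capillary electrophoresis; gain relative to DMSO is scored.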

Test [7] in a line: TOX21_p53_BLA_p4_viability: Viability Assessment in the Tox21 HCT-116 p53 Agonism Beta-lactamase Assay, Phase 4 (AID 2283597).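 Also: hits lower the luminescence signal meaning cytotoxicity.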 The procedure, abridged: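 Compound exposure of HCT116 cells lasts 16 h at 37C, 5% CO2, with DMSO stocks diluted 217-fold. Cellular ATP is then quantified by CellTiter-Glo luminescence after 30 min at room temperature.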
For test [8], the target named is Bile acid receptor (Homo sapiens) (UniProt Q96RI1). The experiment in a line: ATG_IR1_CIS: Attagene CIS-FACTORIAL HepG2 Assay for human Nuclear Receptor Subfamily 1 Group H Member 4 (NR1H4), IR1 submotif (AID 2282946; active = hit-call score of the fitted dose curve at least 0.9, where 1 is the maximum; inactive = score below 0.9). Conditions: IR1 reporter transcription, actives raise or lower the signal. The procedure, abridged:
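HepG2 cells transiently transfected with multiple cis-promoter-driven reporter units to measure endogenous transcription factor activity; 24 h exposure. Reporter mRNA read by RT-PCR, FAM labelling, HpaI digestion and capillary electrophoresis. Bidirectional fit versus DMSO.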

Test [9] is described as follows: ATG_PPRE_CIS: Attagene CIS-FACTORIAL HepG2 Assay for human Peroxisome Proliferator-activated Response Element (PPRE) (AID 2282958; active = hit-call score of the fitted dose curve at least 0.9, where 1 is the maximum; inactive = score below 0.9). Conditions: HepG2 PPRE cis-element reporter, Attagene transcription factor profiling; actives raise or lower the signal. The procedure, abridged:
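Transcript-level reporter induction in transfected HepG2 cells after 24 h chemical exposure, quantified by fluorescence from RT-PCR products separated by capillary electrophoresis.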

Test [10] can be described thus: ATG_M_19_TRANS: Attagene TRANS-FACTORIAL HepG2 Assay for M19 Transcription Factor (Internal Marker) (AID 2282974). Particulars: HepG2 Attagene TRANS-FACTORIAL M19 internal marker reporter. The method in brief: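 After transfection of HepG2 with GAL4-UAS-driven reporter constructs, cells are dosed for 24 h. Total RNA is reverse-transcribed, reporter sequences PCR-amplified and labelled, then HpaI-digested and sized by capillary electrophoresis.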

For test [11], the target named is Peroxisome proliferator-activated receptor gamma (Homo sapiens) (UniProt P37231). The experiment in a line: ATG_PPARg_TRANS: Attagene TRANS-FACTORIAL HepG2 Assay for human Peroxisome Proliferator-activated Receptor-gamma (PPARg) (AID 2283007). The procedure, abridged:
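Human hepatoma HepG2, transient MRTU transfection, 24 h treatment. mRNA reporter signal by RT-PCR plus capillary electrophoresis, fluorescence detection; fitted for increase over DMSO negative control.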

For test [12], the target named is Nuclear receptor subfamily 4 group A member 2 (Homo sapiens) (UniProt P43354). The experiment in a line: ATG_NURR1_TRANS: Attagene TRANS-FACTORIAL HepG2 Assay for human Nuclear Receptor Related Protein 1 (NURR1) (AID 2282985). Particulars: HepG2 Attagene TRANS reporter, mRNA readout. The procedure, abridged: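 HepG2 cells transiently transfected with NURR1-Gal4 chimera and GAL4-UAS reporter units; after 24 hr compound exposure, reporter mRNA quantified by RT-PCR and capillary electrophoresis; gain of signal fitted against DMSO.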
Chain of Nuclear receptor subfamily 4 group A member 2 (Homo sapiens) (P43354 whole entry, looked up, the tested form may be a part): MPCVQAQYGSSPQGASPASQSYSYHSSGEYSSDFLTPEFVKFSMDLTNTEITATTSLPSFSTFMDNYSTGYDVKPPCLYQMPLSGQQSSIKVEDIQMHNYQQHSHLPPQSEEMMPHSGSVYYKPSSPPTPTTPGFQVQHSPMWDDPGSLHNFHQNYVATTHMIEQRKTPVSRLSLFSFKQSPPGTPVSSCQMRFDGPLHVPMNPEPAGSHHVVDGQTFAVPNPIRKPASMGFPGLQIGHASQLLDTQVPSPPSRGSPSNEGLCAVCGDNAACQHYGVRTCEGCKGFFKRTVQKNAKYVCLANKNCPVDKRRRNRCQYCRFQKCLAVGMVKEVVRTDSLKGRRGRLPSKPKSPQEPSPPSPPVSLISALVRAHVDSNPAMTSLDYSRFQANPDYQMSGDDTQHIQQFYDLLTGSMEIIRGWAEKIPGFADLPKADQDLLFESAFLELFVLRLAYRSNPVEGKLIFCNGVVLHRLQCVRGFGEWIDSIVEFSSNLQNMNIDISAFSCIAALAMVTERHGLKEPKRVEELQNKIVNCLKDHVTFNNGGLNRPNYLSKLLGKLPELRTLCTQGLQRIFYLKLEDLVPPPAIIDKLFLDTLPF

Test [13] concerns the target human Peroxisome Proliferator-activated Receptor alpha (PPARa), PPARA (gene 5465) (UniProt Q07869). The experiment in a line: ATG_PPARa_TRANS: Attagene TRANS-FACTORIAL HepG2 Assay for human Peroxisome Proliferator-activated Receptor alpha (PPARa) (AID 2283001).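 As to AC50: potency for gain of reporter signal over DMSO so agonist or activator.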 The procedure, abridged: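 HepG2 cells transiently transfected with multiplexed GAL4-UAS reporters driven by exogenous chimeric NR-Gal4 proteins; reporter mRNA measured after 24 h dosing. Read-out by RT-PCR, 6-FAM labelling, HpaI digestion and capillary electrophoresis; gain of signal versus DMSO.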

Test [14] concerns the target human Vitamin D Receptor (VDR), VDR (gene 7421) (UniProt P11473). The experiment in a line: ATG_VDR_TRANS: Attagene TRANS-FACTORIAL HepG2 Assay for human Vitamin D Receptor (VDR) (AID 2283022). The procedure, abridged: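 Fluorescence of labelled reporter cDNA fragments, resolved by capillary electrophoresis, gives mRNA induction after 24 h treatment of HepG2 cells carrying transfected Gal4-fusion reporter units. Activity is fitted in the positive direction with DMSO as baseline.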

Test [15] in a line: TOX21_p53_BLA_p3_viability: Viability Assessment in the Tox21 HCT-116 p53 Agonism Beta-lactamase Assay, Phase 3 (AID 2283593).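 Also: cells exposed to compound for 16 h before reading.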 The method in brief:
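HCT116 cells, 4000/well, dosed 5 h after plating by pin transfer (217-fold dilution from DMSO stock) and incubated 16 h at 37C, 5% CO2. Viability read as ATP luminescence with CellTiter-Glo after 30 min at room temperature.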

Test [16] is described as follows: ACEA_ER_AUC_viability: ACEA Biosciences xCELLigence Real-Time Cell Analysis on Estrogen Receptor Agonism for Viability (AID 2283782).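 Also: continuous compound exposure with impedance area under curve over 80 h; hit means loss of impedance signal meaning reduced cell growth or viability.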 The procedure, abridged:
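T47D cells preconditioned in phenol red-free RPMI with charcoal-stripped FBS, then dosed with 8-point 1:4 series from 100 uM (up to 0.5% DMSO). Impedance monitored up to ~80 h; area-under-curve loss versus DMSO taken as viability.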

Test [17] concerns the target Bile acid receptor (Homo sapiens) (UniProt Q96RI1). The experiment in a line: ATG_FXR_TRANS: Attagene TRANS-FACTORIAL HepG2 Assay for Farnesoid X Receptor (FXR) (AID 2282979).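 Also: hits raise reporter mRNA above DMSO so AC50 marks FXR activation.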 Particulars: HepG2 Attagene TRANS FXR-GAL4 reporter transcription. The procedure, abridged: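 Chimeric FXR-GAL4 activity in transiently transfected human HepG2 liver cells is scored as induction of reporter mRNA after 24 h of dosing. Detection uses RT-PCR with fluorescent labelling and capillary electrophoresis, with DMSO serving as baseline.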

The target of test [18] is human RAR-related Orphan Receptor beta (RORb), RORB (gene 6096) (UniProt Q92753). The experiment in a line: ATG_RORb_TRANS: Attagene TRANS-FACTORIAL HepG2 Assay for human RAR-related Orphan Receptor beta (RORb) (AID 2283010). The procedure, abridged: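 HepG2 cells transiently transfected with GAL4-UAS reporter units expressing chimeric NR-Gal4 protein; reporter mRNA measured 24 h after dosing by RT-PCR, 6-FAM labelling and capillary electrophoresis. Gain-of-signal fitted relative to DMSO baseline.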

The target in test [19] is Nuclear receptor subfamily 1 group I member 3 (Homo sapiens) (UniProt Q14994). The experiment in a line: ATG_CAR_TRANS: Attagene TRANS-FACTORIAL HepG2 Assay for human Constitutive Androstane Receptor (CAR) (AID 2282969).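 Also: activators raise reporter mRNA above DMSO so AC50 marks induction.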 Conditions: HepG2 Attagene TRANS-FACTORIAL CAR reporter. The method in brief: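 HepG2 cells transiently transfected with GAL4-UAS reporter units; TRANS format reads activity of exogenous chimeric NR-Gal4 protein. After 24 h dosing, reporter mRNA quantified by RT-PCR, 6-FAM labelling and capillary electrophoresis; gain of signal fitted against DMSO.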

Test [20] concerns the target human RAR-related Orphan Receptor gamma (RORg), RORC (gene 6097) (UniProt P51449). Kind of test: ATG_RORg_TRANS: Attagene TRANS-FACTORIAL HepG2 Assay for human RAR-related Orphan Receptor gamma (RORg) (AID 2283011). The procedure, abridged: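 Activity is scored as increase in GAL4-UAS reporter mRNA over DMSO, detected by fluorescent RT-PCR and capillary electrophoresis in HepG2 cells transiently expressing a RORg-Gal4 chimera, 24 h after dosing.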

Chain of human Peroxisome Proliferator-activated Receptor alpha (PPARa), PPARA (gene 5465) (Q07869 whole entry, looked up, the tested form may be a part): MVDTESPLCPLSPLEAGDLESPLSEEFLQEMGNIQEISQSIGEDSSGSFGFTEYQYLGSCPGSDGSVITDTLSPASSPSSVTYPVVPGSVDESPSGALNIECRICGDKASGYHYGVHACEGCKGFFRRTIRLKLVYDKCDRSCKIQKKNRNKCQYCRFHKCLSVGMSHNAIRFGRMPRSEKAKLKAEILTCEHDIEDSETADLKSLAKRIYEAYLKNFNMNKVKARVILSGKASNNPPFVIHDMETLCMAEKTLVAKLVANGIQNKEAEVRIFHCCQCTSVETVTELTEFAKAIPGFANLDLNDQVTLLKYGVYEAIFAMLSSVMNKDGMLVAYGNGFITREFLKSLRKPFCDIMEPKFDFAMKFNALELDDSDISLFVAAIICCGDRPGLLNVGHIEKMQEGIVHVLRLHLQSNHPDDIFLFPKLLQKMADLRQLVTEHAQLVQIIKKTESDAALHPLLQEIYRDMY
Chain of Glucocorticoid receptor (Homo sapiens) (P04150 whole entry, looked up): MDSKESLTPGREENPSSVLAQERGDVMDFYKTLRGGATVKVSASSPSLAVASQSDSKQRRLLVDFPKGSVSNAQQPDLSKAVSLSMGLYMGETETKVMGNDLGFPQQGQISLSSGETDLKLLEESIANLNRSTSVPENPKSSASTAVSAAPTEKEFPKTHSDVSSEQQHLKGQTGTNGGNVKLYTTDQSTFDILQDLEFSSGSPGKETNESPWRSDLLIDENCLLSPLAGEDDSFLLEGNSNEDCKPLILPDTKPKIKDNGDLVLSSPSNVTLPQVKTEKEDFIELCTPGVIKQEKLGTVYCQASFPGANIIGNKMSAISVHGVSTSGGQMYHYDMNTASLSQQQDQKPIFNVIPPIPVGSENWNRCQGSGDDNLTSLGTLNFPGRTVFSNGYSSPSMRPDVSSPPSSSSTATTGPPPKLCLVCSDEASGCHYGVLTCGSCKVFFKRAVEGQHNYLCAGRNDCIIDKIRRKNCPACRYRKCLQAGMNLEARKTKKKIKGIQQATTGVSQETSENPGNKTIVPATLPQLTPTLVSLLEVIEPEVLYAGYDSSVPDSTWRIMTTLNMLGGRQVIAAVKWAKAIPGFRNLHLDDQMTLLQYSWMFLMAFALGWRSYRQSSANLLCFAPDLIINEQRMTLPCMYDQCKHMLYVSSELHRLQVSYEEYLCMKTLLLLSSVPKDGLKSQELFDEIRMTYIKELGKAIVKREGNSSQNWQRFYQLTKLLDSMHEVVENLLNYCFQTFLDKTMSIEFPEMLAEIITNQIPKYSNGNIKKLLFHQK
Chain of Hypoxia-inducible factor 1-alpha (Homo sapiens) (Q16665 whole entry, looked up): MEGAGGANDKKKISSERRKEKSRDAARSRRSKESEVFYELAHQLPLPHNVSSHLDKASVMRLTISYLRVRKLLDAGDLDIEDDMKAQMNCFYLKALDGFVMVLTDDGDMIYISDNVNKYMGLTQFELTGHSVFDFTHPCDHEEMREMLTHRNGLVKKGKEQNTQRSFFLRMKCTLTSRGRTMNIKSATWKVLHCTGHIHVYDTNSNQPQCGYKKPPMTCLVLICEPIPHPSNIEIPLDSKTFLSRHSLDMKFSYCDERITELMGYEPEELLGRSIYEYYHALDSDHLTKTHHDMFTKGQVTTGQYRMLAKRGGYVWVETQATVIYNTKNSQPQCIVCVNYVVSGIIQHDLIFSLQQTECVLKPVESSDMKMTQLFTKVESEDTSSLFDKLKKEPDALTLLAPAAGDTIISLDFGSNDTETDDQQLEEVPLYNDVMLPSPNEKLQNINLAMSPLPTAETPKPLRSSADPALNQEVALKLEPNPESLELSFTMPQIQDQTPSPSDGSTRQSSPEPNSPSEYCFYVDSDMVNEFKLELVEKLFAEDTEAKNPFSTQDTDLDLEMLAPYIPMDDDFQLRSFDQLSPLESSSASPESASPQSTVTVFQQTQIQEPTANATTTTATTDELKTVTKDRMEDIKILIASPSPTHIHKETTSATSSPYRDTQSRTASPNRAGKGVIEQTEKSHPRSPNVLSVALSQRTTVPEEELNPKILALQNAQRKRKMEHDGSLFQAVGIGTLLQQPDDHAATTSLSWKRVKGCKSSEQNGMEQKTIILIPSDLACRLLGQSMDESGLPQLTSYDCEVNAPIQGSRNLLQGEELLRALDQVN
Chain of human Vitamin D Receptor (VDR), VDR (gene 7421) (P11473 whole entry, looked up, the tested form may be a part): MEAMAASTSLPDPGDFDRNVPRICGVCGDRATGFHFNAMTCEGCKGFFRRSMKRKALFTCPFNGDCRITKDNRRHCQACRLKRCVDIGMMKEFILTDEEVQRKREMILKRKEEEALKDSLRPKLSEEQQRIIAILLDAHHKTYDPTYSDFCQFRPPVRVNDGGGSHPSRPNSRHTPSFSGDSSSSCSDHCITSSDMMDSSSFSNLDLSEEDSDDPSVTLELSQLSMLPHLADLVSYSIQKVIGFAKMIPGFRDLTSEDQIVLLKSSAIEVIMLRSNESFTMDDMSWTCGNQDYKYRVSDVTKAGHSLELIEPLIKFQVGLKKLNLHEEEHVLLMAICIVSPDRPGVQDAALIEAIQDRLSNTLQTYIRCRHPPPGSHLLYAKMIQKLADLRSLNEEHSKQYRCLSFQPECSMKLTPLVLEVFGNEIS
Chain of human Thyroid Receptor alpha (THRa1), THRA (gene 7067) (P10827 whole entry, looked up, the tested form may be a part): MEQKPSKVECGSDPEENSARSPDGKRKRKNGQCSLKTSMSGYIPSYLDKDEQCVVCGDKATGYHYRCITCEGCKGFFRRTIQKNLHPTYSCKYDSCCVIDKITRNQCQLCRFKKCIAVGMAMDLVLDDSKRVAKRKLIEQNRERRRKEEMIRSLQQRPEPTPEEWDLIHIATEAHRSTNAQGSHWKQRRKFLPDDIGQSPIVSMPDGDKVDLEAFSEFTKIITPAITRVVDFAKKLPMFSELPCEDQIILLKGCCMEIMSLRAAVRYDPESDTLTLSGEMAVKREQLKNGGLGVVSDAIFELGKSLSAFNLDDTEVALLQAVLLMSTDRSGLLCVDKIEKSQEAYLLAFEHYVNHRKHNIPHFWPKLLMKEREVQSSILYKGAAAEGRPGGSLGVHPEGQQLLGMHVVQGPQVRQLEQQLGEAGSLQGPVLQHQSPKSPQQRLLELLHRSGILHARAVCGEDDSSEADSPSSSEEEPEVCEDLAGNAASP
Chain of human RAR-related Orphan Receptor gamma (RORg), RORC (gene 6097) (P51449 whole entry, looked up, the tested form may be a part): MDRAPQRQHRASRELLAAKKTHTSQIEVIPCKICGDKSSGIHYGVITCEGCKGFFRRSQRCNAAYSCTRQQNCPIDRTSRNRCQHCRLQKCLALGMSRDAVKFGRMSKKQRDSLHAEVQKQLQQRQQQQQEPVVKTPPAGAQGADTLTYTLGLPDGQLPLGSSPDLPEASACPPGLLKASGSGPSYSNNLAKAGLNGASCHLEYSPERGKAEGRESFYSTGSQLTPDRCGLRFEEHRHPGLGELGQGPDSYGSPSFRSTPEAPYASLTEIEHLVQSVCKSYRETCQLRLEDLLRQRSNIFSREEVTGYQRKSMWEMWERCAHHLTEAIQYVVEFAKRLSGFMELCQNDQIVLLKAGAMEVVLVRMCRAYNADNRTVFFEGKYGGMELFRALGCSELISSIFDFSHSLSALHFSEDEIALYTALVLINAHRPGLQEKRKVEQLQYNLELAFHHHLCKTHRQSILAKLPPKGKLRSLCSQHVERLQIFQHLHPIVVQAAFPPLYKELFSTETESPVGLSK
Chain of Oxysterols receptor LXR-alpha (Homo sapiens) (Q13133 whole entry, looked up): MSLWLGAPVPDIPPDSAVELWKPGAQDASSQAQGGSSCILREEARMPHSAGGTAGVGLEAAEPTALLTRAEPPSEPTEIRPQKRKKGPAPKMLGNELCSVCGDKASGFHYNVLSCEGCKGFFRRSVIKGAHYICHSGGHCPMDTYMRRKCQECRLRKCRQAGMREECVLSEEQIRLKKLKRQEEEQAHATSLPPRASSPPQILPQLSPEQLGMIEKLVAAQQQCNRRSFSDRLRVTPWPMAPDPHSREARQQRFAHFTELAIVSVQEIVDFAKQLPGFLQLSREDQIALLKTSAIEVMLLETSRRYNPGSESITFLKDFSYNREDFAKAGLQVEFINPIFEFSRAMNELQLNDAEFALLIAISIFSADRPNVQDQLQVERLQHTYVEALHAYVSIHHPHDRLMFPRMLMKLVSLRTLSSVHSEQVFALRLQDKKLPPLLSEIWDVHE

`CCC(C)C1N=C(C)C(C)S1` (centres undefined): the result in [1], in test [2], in [3], in test [4], in [5] and in test [6] was inactive. Besides, the compound was classed as inactive in test [7].

On to `Cc1ccnc(N)c1`, for which the result in test [8], in test [9], in test [10], in [2], in [11] and in test [6] was inactive. In test [7], the outcome was inactive. Further, in test [1], the AC50 is 76.7 µM (active).

Turning to `CCCCCCC1CCCC(=O)O1` (centres undefined), the compound was classed as inactive in test [1], in [2], in test [3], in test [4], in [12] and in test [14]. For the same compound, the compound was called inactive in test [15], in test [7] and in [16]. For the same compound, the AC50 in [13] was 27.3 µM (active); in test [5], 52.6 µM (active).

As for `Cc1cc(O)cc(C)c1Cl`, the AC50 in [9] is 37.1 µM (active); in [16], 81.1 µM (active). In addition, the call in [2], in [3], in [4], in test [12], in test [13] and in [5] was inactive. For the same compound, in [11], the result was inactive.

Turning to `COc1c2occc2cc2ccc(=O)oc12`, the result in test [2], in test [17], in [13], in test [5], in test [18] and in [6] was inactive. The compound was classed as inactive in test [15], in test [7] and in test [16].

On to `Cc1ccccc1S(N)(=O)=O`, for which the compound was called inactive in test [8], in test [1], in test [19], in [10], in test [4] and in test [12]. The outcome in [5], in test [6], in test [15], in test [7] and in test [16] was inactive.

In the case of `O=C1NC(=O)[C@@H]2CC=CC[C@H]12`, the call in test [8], in [2], in test [3], in test [17], in test [13] and in test [5] was inactive. The compound was classed as inactive in [6], in [14] and in test [15].

Consider `CO[Si](CCCNCCN)(OC)OC`, for which the compound was called inactive in [9], in test [12], in [13], in test [5], in test [18] and in [20]. Moreover, the compound was classed as inactive in test [6], in test [14] and in test [16].

As to `CC(C)=CCOC(=O)c1ccccc1`, the compound was classed as inactive in test [1], in test [10], in test [3], in test [4], in [12] and in test [5]. The outcome in test [20], in test [6], in [14], in test [15] and in test [7] was inactive. The AC50 in [16] is 50 µM (active).

Regarding `O=C(O)c1ccccc1C(=O)O`, the compound was called inactive in test [2], in test [3], in test [12], in test [5], in test [20] and in test [6]. Also, the compound was called inactive in test [15], in [7] and in [16].
